Values joined by “and” are separate entries in the source; they are usually repeats but may differ in a detail not shown here. Identical values can stand only once. The whole screen tested about 5,500 compounds, of which about 2,000 (36%) were called active. Another 18% or so got no clear call; they are omitted. Rule as the data show it: active = normalized growth mostly below about 0.91 (no sharp cut-off); inconclusive = no clear call, values can overlap the other calls; inactive = mostly above about 0.92. This is one part of the list.
Experiment: chemical genetic growth profiling, strain panel (AID 1159580);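 also: tested at 20 µM; growth read once vehicle control cultures reached saturation at 30 °C; 1 = growth at the plate median or of vehicle wells; lower values mean less growth of the strain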
Details: S. cerevisiae deletion strains, growth OD

Measured: normalized growth

NC(N)=NC(N)=Nc1ccccc1
inactive: locus YAL013W, strain DEP1, active compounds read low 1.01 and 0.984 | locus YAL021C, strain ccr4, active compounds read low 1 | locus YAL026C, strain drs2, active compounds read low 0.998 | locus YAL030W, strain snc1, active compounds read low 1.01 | locus YAL040C, strain CLN3, active compounds read low 1.08 | locus YBL061C, strain skt5, active compounds read low 1 | locus YBR009C, strain hhf1, active compounds read low 0.979 | locus YBR021W, strain FUR4, active compounds read low 1.02 | locus YBR023C, strain chs3, active compounds read low 1 | locus YBR171W, strain sec66, active compounds read low 1 | locus YBR229C, strain ROT2, active compounds read low 1.01 | locus YBR231C, strain swc5, active compounds read low 0.987 | locus YBR279W, strain paf1, active compounds read low 1 | locus YCL011C, strain gbp2, active compounds read low 1 | locus YCL016C, strain dcc1, active compounds read low 1 | locus YCL029C, strain bik1, active compounds read low 0.995 | locus YCL061C, strain MRC1 (second series), active compounds read low 1 | locus YCL061C, strain MRC1, active compounds read low 0.993 | locus YCL069W, strain vba3, active compounds read low 1 | locus YCR088W, strain abp1, active compounds read low 1.01 | locus YDL005C, strain med2, active compounds read low 0.998 | locus YDL035C, strain GPR1, active compounds read low 1.01 | locus YDL040C, strain nat1, active compounds read low 0.991 | locus YDL074C, strain BRE1, active compounds read low 1.02 | locus YDL101C, strain DUN1, active compounds read low 1.02 | locus YDL134C, strain PPH21, active compounds read low 1.01 | locus YDL185W, strain tfp1, active compounds read low 0.996 | locus YDL192W, strain arf1, active compounds read low 0.998 | locus YDR001C, strain nth1, active compounds read low 0.998 | locus YDR069C, strain doa4, active compounds read low 0.995 | locus YDR101C, strain arx1, active compounds read low 1.02 | locus YDR137W, strain rgp1, active compounds read low 0.981 | locus YDR150W, strain NUM1, active compounds read low 0.998 | locus YDR159W, strain sac3, active compounds read low 0.961 | locus YDR162C, strain NBP2, active compounds read low 1.01 | locus YDR195W, strain ref2 0.948 | locus YDR297W, strain sur2, active compounds read low 0.999 | locus YDR318W, strain mcm21, active compounds read low 0.992 | locus YDR334W, strain swr1, active compounds read low 1 | locus YDR335W, strain msn5, active compounds read low 1 | locus YDR363W, strain ESC2, active compounds read low 1.02 | locus YDR388W, active compounds read low 1 | locus YDR392W, strain spt3, active compounds read low 0.903 | locus YDR502C, strain sam2, active compounds read low 0.993 | locus YEL003W, strain gim4, active compounds read low 0.998 | locus YEL037C, strain rad23, active compounds read low 1.01 | locus YEL061C, strain CIN8 (second series), active compounds read low 0.996 | locus YEL061C, strain CIN8, active compounds read low 1.01 | locus YER002W, strain NOP16, active compounds read low 1.03 | locus YER015W, strain faa2, active compounds read low 0.998 | locus YER016W, strain bim1, active compounds read low 0.999 | locus YER110C, active compounds read low 0.986 | locus YER111C, strain swi4, active compounds read low 0.996 | locus YER155C, strain BEM2 (second series), active compounds read low 0.964 | locus YER155C, strain BEM2, active compounds read low 1 | locus YER167W, strain BCK2, active compounds read low 1.01 | locus YFR010W, strain ubp6, active compounds read low 1.01 | locus YGL078C, strain dbp3, active compounds read low 0.997 | locus YGL086W, strain mad1, active compounds read low 0.997 | locus YGL167C, strain pmr1, active compounds read low 0.993 | locus YGL173C, strain kem1, active compounds read low 0.991 | locus YGL227W, strain vid30, active compounds read low 0.997 | locus YGL240W, strain doc1, active compounds read low 0.964 | locus YGL248W, strain PDE1, active compounds read low 1.02 | locus YGL253W, strain hxk2, active compounds read low 1.01 | locus YGR078C, strain PAC10, active compounds read low 1.01 | locus YGR135W, strain pre9, active compounds read low 0.995 | locus YGR229C, strain SMI1, active compounds read low 0.985 | locus YGR252W, strain gcn5, active compounds read low 0.993 | locus YHR013C, strain ard1, active compounds read low 0.952 | locus YHR027C, strain rpn1, active compounds read low 1 | locus YHR030C, strain SLT2, active compounds read low 1.01 and 1 | locus YHR079C, strain IRE1 (second series), active compounds read low 0.988 | locus YHR079C, strain IRE1, active compounds read low 1 | locus YHR094C, strain hxt1, active compounds read low 0.987 | locus YHR129C, strain ARP1, active compounds read low 1.01 | locus YHR142W, strain chs7, active compounds read low 1.03 | locus YHR200W, strain rpn10, active compounds read low 0.997 | locus YIL066C, strain RNR3, active compounds read low 1.02 | locus YIL073C, strain SPO22, active compounds read low 0.989 | locus YIL125W, strain kgd1, active compounds read low 0.988 | locus YIR030C, strain dcg1, active compounds read low 0.996 | locus YJL092W, strain hpr5, active compounds read low 1 | locus YJL095W, strain BCK1 (second series), active compounds read low 1.01 | locus YJL095W, strain BCK1, active compounds read low 1.03 and 0.993 | locus YJL115W, strain asf1, active compounds read low 1 | locus YJL129C, strain trk1, active compounds read low 1.02 | locus YJL134W, strain LCB3, active compounds read low 1.01 | locus YJL154C, strain vps35, active compounds read low 1.01 | locus YJL164C, strain tpk1, active compounds read low 1 | locus YJL166W, strain qcr8, active compounds read low 0.992 | locus YJL168C, strain set2, active compounds read low 0.994 | locus YJL187C, strain SWE1 (second series), active compounds read low 1.02 | locus YJL187C, strain SWE1, active compounds read low 1 | locus YJR043C, strain POL32, active compounds read low 1.01

— PubChem BioAssay AID1159580 (chemical genetic matrix, 2015)
